This note sets out measurements from PubChem BioAssay (EPA / NIEHS).

A short description of test [1]: ATG_CRE_CIS: Attagene CIS-FACTORIAL HepG2 Assay for human cAMP Responsive Element (CRE) binding protein 3 (AID 2282926). The note with it: HepG2 CRE cis-reporter, Attagene multiplexed mRNA; actives raise or lower the signal. In a few lines:
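Endogenous CRE-binding activity in HepG2 is reported through a cis-regulated transfected reporter. Following a day of exposure, mRNA levels are determined by reverse transcription PCR and fluorescent fragment analysis; fits run in both directions versus DMSO.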

A short description of test [2]: ATG_CMV_CIS: Attagene CIS-FACTORIAL HepG2 Assay for human CMV (Internal Marker) (AID 2282928).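 Also: endpoint acts as a background internal control marker rather than a target.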 To be noted: HepG2 CMV promoter reporter, transcription factor profiling; actives raise or lower the signal. The procedure, abridged: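 After transient transfection of HepG2 with reporter transcription units driven by cis-regulatory promoters, cells receive test chemical for 24 h. Labeled reporter amplicons, digested with HpaI, are sized and quantified by capillary electrophoresis against DMSO.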

Active and inactive are the calls of the source. The calls were made as follows: active = hit-call score of the fitted dose curve at least 0.9, where 1 is the maximum; inactive = score below 0.9.

Usually AC50 stands for the midpoint of the concentration-response curve, whichever way the signal moves.

For `CC(c1ccccc1)(c1ccc(O)cc1)c1ccc(O)cc1`, the molecule was classed as inactive in test [1] and in test [2].
`CCCCCCCCCCBr`: in test [1], the result was inactive. Besides, the AC50 in test [2] is 163 µM (active).
Regarding `O=C(NC(=O)c1c(F)cccc1F)Nc1cc(Cl)c(Oc2ncc(C(F)(F)F)cc2Cl)c(Cl)c1`, the molecule was classed as inactive in test [1] and in test [2].
Consider `CC(C)[C@H](C(=O)OC(C#N)c1cccc(Oc2ccccc2)c1)c1ccc(OC(F)F)cc1` (some centres undefined), for which the result in test [1] and in test [2] was inactive.
With `CCOC(=O)OC1=C(c2cc(C)ccc2C)C(=O)NC12CCC(OC)CC2` (centres undefined), the molecule was called inactive in test [1] and in test [2].
As for `Cc1cc(Cl)ccc1N`, the call in test [1] and in test [2] was inactive.
As to `Cc1ccccc1OP(=O)(Oc1ccccc1)Oc1ccccc1`, in test [1], the molecule was called inactive. In test [2], the AC50 is 76.5 µM (active).
As to `O=NN1CCCCCCC1`, the molecule was classed as inactive in test [1] and in test [2].
Turning to `O=[N+]([O-])c1c2ccccc2cc2ccccc12`, the outcome in test [1] and in test [2] was inactive.
For `OC(Cc1ccccc1Cl)(Cn1cncn1)C1(Cl)CC1` (centres undefined), the molecule was classed as inactive in test [1] and in test [2].
Take `O=C/C(Cl)=C(/Cl)C(=O)O`: the molecule was classed as inactive in test [1]. Further, the half-maximal activity concentration (AC50) in test [2] was 94.3 µM (active).
The matching figures for `O=S(=O)(Oc1ccc(Cl)cc1)c1ccc(Cl)cc1`: “inactive” and 49 µM (active).
For `O=C1c2ccccc2C(=O)C1C(=O)C(c1ccccc1)c1ccc(Cl)cc1` (centres undefined), the AC50 in test [1] is 27.5 µM (active); in test [2], 13.7 µM (active).
As to `C[C@]12CC[C@@H](O)C[C@@H]1CC[C@@H]1[C@@H]2CC[C@]2(C)C(=O)CC[C@@H]12`, the result in test [1] and in test [2] was inactive.
On to `CCC[CH2][Sn]([Cl])([Cl])[CH2]CCC`, for which the values for the half-maximal activity concentration (AC50) in test [1] and in test [2] were 0.947 µM (active) and 0.721 µM (active), respectively.
Turning to `O=C(O)c1cc(I)cc(I)c1I`, the molecule was classed as inactive in test [1] and in test [2].
Take `C=CCOC(F)(C(F)(F)F)C(F)(F)F`: the molecule was classed as inactive in test [1] and in test [2].
